The sequences below were run on PPARg DBDmut:RXRa IVT, anti-PPARg (DBD mutation: PPARg1 K132A/R137A, NR concentration 270 nM, RXRa partner concentration 90 nM) (assay: PBM binding z-score (relative to random genomic background probes); higher = stronger binding; sequences stand for … in GC…GCGATTGACAGCGTAGAATGAAGG).
Summary of the method: (§1)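 Scanned fluorescence from custom Agilent 4×180K protein-binding microarrays was regression-normalized. Binding z-scores use random background probes as reference. Ligand-free nuclear receptor dimers were incubated on the arrays for 1 h and detected with antibodies against each partner (one per run).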

In order of falling PBM binding z-score:
1. CAAACTAGGTCACCGAGGTCAAAGTCCGTGCGTA  4.5
2. ATATGTAGGTTACATCCGTGTCATTCAGGCTATG  2.03
3. ACTATTAGTTGACTTAGGGCGACCGATACGACGC  1.73
4. TATCCTAGGTCATGGGCCAGTATACCACGCGAAC  1.4
5. TCAAGTTGGTCAAAGGTCACACACTCGAAATGCG  1.33
6. ATCTCTAGGTTACCAAGTTCAGTGAATGCCGAAC  1.25
7. ATCTCTAGGTAACAAGTTCAGTCAAAGAGAGGAC  1.25
8. CGAACTAGGTCATTGAGAGGACAGTGAATAGTAA  1.23
9. CCTTACGGGTCACAGACAGGTTATAGCATTTGGA  1.16
10. TGTCAAAGTTCAAAGGTAACCTAAGTATCCACAC  1.02
11. TCTATTAGTTGATTGGGGCAACCGAAACAGCGGA  0.999
12. TCATATAGATAAACAGGTGAAAGTCCGTAAGTTA  0.902
13. ATCTCTAGGTAAGACTCAGTTCAGTTAAGAACGC  0.719
14. TCATAGAGGTAATACAGGTGAAAGTCGGCATCTA  0.716
15. TAGCCTAGGTCATGGGCTAGTATACCACGCGAAC  0.577
16. ATCTCTAGCTAAGACTCAGTTCAGTGAAGAACGC  0.405
17. CCTTACGGGTCAAGGGTATAGCACGGGTGGTACG  0.361
18. TCTATTAGTTGAAGGGCAACCGGCGAGTCCGTTT  0.341
19. CGTCCAAGGTCAATGCTAGGTCCGTGAAAGCATT  0.341
20. CCAAGTAGGTTATGGGGCATTCAGGCAACGGTGA  0.251
21. TTACCAAGGTTAAGGTCGTTGATCCCTCTGTAGA  0.246
22. CGTCCAAGGTCAGAAGGTCAGTGAAAGCGACGTG  0.15
23. CCAGACAGGTGAAAGGTAACTTAGTCTGGTACGC  0.0771
24. AGAATGAGGATATACGTAGATCAGGGAAGAAAGT  0.0706
25. GCAGACAGGGGAAACGCAGGTAACTCAGGGTGGC  0.0572
26. GCTAGCTGGTCAGTAAAAGGTCACACACCGGTCG  0.0238
27. CTCGAAAGGTCGGTTGAGGTGAGTATCCGGATAA  -0.0361
28. TCGAGTAGGTTAGTCGGGGCAATCAGCCAACATA  -0.202
29. CGTCCAAGGTCAGCAGGTCAATGAAAGCGACGTG  -0.262
30. GCTTGTAGAACAAGGTTAAGAAAGACTAAGCTAA  -0.311
31. GCTAGCAGGCCATTTGGGTCACTCTATGACGGGC  -0.319
32. TCAGACAGGTGATGGTAACTCAGGTACGCAGTCG  -0.328
33. TTACCAAGGTTAGCTGAGGTCGTTGATCCAACTC  -0.413
34. TTACCAAGGTGAGCTGAGGTCGTTGATCCAACTC  -0.497
35. TCGAGTATGTTAGTCGGGGCATTCAGCCAACATA  -0.528
36. CCTTACGGGCCACTGACAGGTTATAGCATTTGGA  -0.753
37. CTACCAAGGGGAACAAGGTCGTTGATTACTATTC  -0.93
38. GCTGCTAAGTCAGGTTGGTCAGCTAACGGGTACG  -1.49
39. GTACCAAGGAGAATAGGTCGTTGATGAGTAGGCG  -1.64
40. GCAGACCGGTGAAACGCAGGTAACTCAGGGTGGC  -1.77

These sequences were tested on PPARg DBDmut IVT, anti-PPARg (DBD mutation: PPARg1 K132A/R137A, NR concentration 270 nM) in the same assay as above.
Summary of the method: as §1

In order of rising PBM binding z-score:
1. GCAGACCGGTGAAACGCAGGTAACTCAGGGTGGC  -1.81
2. TCGAGTAGGTTAGTCGGGGCAATCAGCCAACATA  -1.1
3. GCTGCTAAGTCAGGTTGGTCAGCTAACGGGTACG  -1.03
4. TCGAGTATGTTAGTCGGGGCATTCAGCCAACATA  -0.979
5. TAGCCTAGGTCATGGGCTAGTATACCACGCGAAC  -0.926
6. TTACCAAGGTTAGCTGAGGTCGTTGATCCAACTC  -0.849
7. CGTCCAAGGTCAGCAGGTCAATGAAAGCGACGTG  -0.753
8. TTACCAAGGTGAGCTGAGGTCGTTGATCCAACTC  -0.723
9. GCTAGCAGGCCATTTGGGTCACTCTATGACGGGC  -0.713
10. CGTCCAAGGTCAGAAGGTCAGTGAAAGCGACGTG  -0.646
11. CCTTACGGGTCAAGGGTATAGCACGGGTGGTACG  -0.594
12. CGTCCAAGGTCAATGCTAGGTCCGTGAAAGCATT  -0.534
13. CCAGACAGGTGAAAGGTAACTTAGTCTGGTACGC  -0.396
14. TCAGACAGGTGATGGTAACTCAGGTACGCAGTCG  -0.349
15. CCTTACGGGCCACTGACAGGTTATAGCATTTGGA  -0.329
16. CTCGAAAGGTCGGTTGAGGTGAGTATCCGGATAA  -0.258
17. GTACCAAGGAGAATAGGTCGTTGATGAGTAGGCG  -0.217
18. GCTAGCTGGTCAGTAAAAGGTCACACACCGGTCG  -0.213
19. GCTTGTAGAACAAGGTTAAGAAAGACTAAGCTAA  -0.211
20. GCAGACAGGGGAAACGCAGGTAACTCAGGGTGGC  -0.175
21. CTACCAAGGGGAACAAGGTCGTTGATTACTATTC  0.266
22. TGTCAAAGTTCAAAGGTAACCTAAGTATCCACAC  0.289
23. CCAAGTAGGTTATGGGGCATTCAGGCAACGGTGA  0.296
24. TTACCAAGGTTAAGGTCGTTGATCCCTCTGTAGA  0.342
25. TCATAGAGGTAATACAGGTGAAAGTCGGCATCTA  0.411
26. ATCTCTAGCTAAGACTCAGTTCAGTGAAGAACGC  0.581
27. CGAACTAGGTCATTGAGAGGACAGTGAATAGTAA  0.676
28. TCTATTAGTTGAAGGGCAACCGGCGAGTCCGTTT  0.729
29. ATCTCTAGGTAAGACTCAGTTCAGTTAAGAACGC  0.801
30. AGAATGAGGATATACGTAGATCAGGGAAGAAAGT  0.805
31. CCTTACGGGTCACAGACAGGTTATAGCATTTGGA  0.89
32. TCATATAGATAAACAGGTGAAAGTCCGTAAGTTA  1.03
33. TCAAGTTGGTCAAAGGTCACACACTCGAAATGCG  1.21
34. ATCTCTAGGTAACAAGTTCAGTCAAAGAGAGGAC  1.27
35. ATCTCTAGGTTACCAAGTTCAGTGAATGCCGAAC  1.33
36. ACTATTAGTTGACTTAGGGCGACCGATACGACGC  1.51
37. TATCCTAGGTCATGGGCCAGTATACCACGCGAAC  1.68
38. TCTATTAGTTGATTGGGGCAACCGAAACAGCGGA  1.72
39. CAAACTAGGTCACCGAGGTCAAAGTCCGTGCGTA  2.89
40. ATATGTAGGTTACATCCGTGTCATTCAGGCTATG  4.51
